HSV augment = HSV replication enhancement. HSV replication augmentation in cells, fold increase. maximum fold increase. 0.005% of 220,000 active. AID 1956; in the data active = maximum fold increase above about 1.5; tested in PC3 cells
PGE2 EP2 inh = EP2 receptor (human) inhibition; P43116; 0.52% of 260,000 active; inhibition, % at 25 µM; C6 glioma cells expressing human EP2, cAMP TR-FRET; cells stimulated with saturating PGE2; AID 1422;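 active = percent inhibition above 40 after rounding to a whole number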;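 also: rat C6 glioma host cells with rolipram phosphodiesterase inhibitor present; the protocol text gives 20 µM as final concentration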
EP2 modulator = modulates human prostaglandin E2 receptor EP2 signaling. 0.83% of 260,000 active. EP2-expressing cells, cAMP HTRF FRET, PGE2 co-stimulation. induction, % at 25 µM. P43116;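 active = compounds whose cAMP rise, as percent of the full-agonist control response, exceeds 60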;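 also: rat C6 glioma line stably carrying human EP2 under a CMV promoter; the protocol text gives 20 µM as final concentration; 100% = response of wells given 1 µM PGE2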
Wee1 degr inh = inhibitors of human Wee1 degradation. HeLa Luc-Wee1K328M stability, luciferase luminescence; 100% = proteasome inhibitor MG132 effect. reporter increase, % at 5 µM. 1.2% of 220,000 active. AID 1321;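 active = activation above the mean of all tested compounds plus 3 SD, set per screening run, cut at about 8.8% in these data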;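 also: cells exposed to compound for 20 h before luminescence read; 0% = DMSO alone and 100% = MG132 at 30 µM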
Furin inhibitor = human furin inhibition; P09958; purified furin, fluorogenic substrate cleavage; inhibition, % at 20 µM or 30 µM; 0.061% of 220,000 active; AID 463115; in the data active = inhibition above about 25%
Target sequence (P09958 108-714 limits assumed): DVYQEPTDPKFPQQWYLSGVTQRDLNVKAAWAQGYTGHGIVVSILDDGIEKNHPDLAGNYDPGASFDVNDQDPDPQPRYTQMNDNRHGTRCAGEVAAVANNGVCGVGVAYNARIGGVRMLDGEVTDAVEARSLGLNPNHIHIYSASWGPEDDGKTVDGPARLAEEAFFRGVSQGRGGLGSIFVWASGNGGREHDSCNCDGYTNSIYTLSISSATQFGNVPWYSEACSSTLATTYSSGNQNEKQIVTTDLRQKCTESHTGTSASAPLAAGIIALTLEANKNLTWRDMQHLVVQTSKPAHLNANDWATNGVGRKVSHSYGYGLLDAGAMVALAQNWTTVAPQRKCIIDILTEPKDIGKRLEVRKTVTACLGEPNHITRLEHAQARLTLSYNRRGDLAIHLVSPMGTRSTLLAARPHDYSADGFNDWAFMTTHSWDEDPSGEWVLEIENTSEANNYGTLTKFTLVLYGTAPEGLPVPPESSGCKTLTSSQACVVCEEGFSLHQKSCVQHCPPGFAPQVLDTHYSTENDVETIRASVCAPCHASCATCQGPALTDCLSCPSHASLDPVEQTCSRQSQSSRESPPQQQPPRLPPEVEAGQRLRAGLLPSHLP
NCF1 inh = inhibitors of human p47phox binding | P14598 | p47phox/p22phox peptide binding, fluorescence polarization, 2 h | 0.53% of 220,000 active | inhibition, % at 24.7 µM;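 active = inhibition above about 30%, limit read from the data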;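 also: 0% = p47phox with labelled peptide and 100% = labelled peptide alone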
The depositor's hits bear a star. Only some compounds are listed: those with a hit (about 2.8% of all), similar ones and a draw of the others.

Results for Cc1ccc(CN(CCCn2ccnc2)Cc2cnn(C)c2)s1 ?
PGE2 EP2 inh: 9; EP2 modulator: 16

How did Cc1c(-c2nc(-c3ccc(C(C)(C)C)cc3)no2)n(C)oc1=O do in these assays?
HSV augment: inactive; PGE2 EP2 inh: 7; EP2 modulator: 72*; Wee1 degr inh: 3; Furin inhibitor: -11; NCF1 inh: -13

Results for CC1CCc2nc(NC(=O)C3CCCO3)sc2C1 (centres undefined) ?
HSV augment: inactive; PGE2 EP2 inh: 6; EP2 modulator: 19; Wee1 degr inh: 9.7*; Furin inhibitor: -14; NCF1 inh: -15

Results for CCN1C(=O)/C(=C\N(C(C)=O)c2ccccc2)OC1=S ?
HSV augment: inactive; PGE2 EP2 inh: 10; EP2 modulator: 5; Wee1 degr inh: 2; Furin inhibitor: -7; NCF1 inh: 0

What do the screens show for `Cc1cc(F)ccc1S(=O)(=O)Nc1ccc2oc3c(c2c1)C(=O)CCC3`?
PGE2 EP2 inh: 18; EP2 modulator: -27

Results for O=C(c1cc(-c2ccncc2)nc2ccc(Cl)cc12)N1CCN(Cc2ccc3c(c2)OCO3)CC1 ?
HSV augment: inactive; PGE2 EP2 inh: 15; EP2 modulator: -5; Wee1 degr inh: -2; Furin inhibitor: -22; NCF1 inh: 48*

Results for COC(=O)COc1ccc2occ(C(C)=O)c2c1 ?
HSV augment: inactive; PGE2 EP2 inh: 7; EP2 modulator: 8; Wee1 degr inh: -2; Furin inhibitor: -20; NCF1 inh: 1

Results for c1ccc(-c2nc3ccccc3c3nc4ccccc4n23)cc1 ?
HSV augment: inactive; PGE2 EP2 inh: 7; EP2 modulator: 64*; Wee1 degr inh: -2; Furin inhibitor: -17; NCF1 inh: 0

What do the screens show for `O=C(Nc1c(C(=O)C2CC2)oc2ccccc12)c1ccc(Cl)cc1`?
HSV augment: inactive; PGE2 EP2 inh: 5; EP2 modulator: 64*; Wee1 degr inh: -4; Furin inhibitor: -23; NCF1 inh: -9

What do the screens show for `C/C(=N\OCC(=O)Nn1c(=O)[nH]c2ccccc2c1=O)c1cccs1`?
HSV augment: inactive; PGE2 EP2 inh: 3; EP2 modulator: 24; Wee1 degr inh: 0; Furin inhibitor: -29; NCF1 inh: 174*

What do the screens show for `S=C(NCCCN1CCOCC1)NC1CCCC1`?
HSV augment: inactive; PGE2 EP2 inh: 93*; EP2 modulator: 3; Wee1 degr inh: -2; Furin inhibitor: -8; NCF1 inh: -8

Results for CCOc1ccc(NC(=O)CSc2nc3ccccc3cc2C)cc1 ?
PGE2 EP2 inh: 13; EP2 modulator: 14

How did O=C(NCCNc1ncnc2sc3c(c12)CCCC3)c1ccc(F)cc1 do in these assays?
PGE2 EP2 inh: 7; EP2 modulator: -67

Results for Oc1nc(Nc2ccccc2)sc1/C=C1\C=Nc2ccccc21 ?
HSV augment: inactive; PGE2 EP2 inh: 72*; EP2 modulator: -64; Wee1 degr inh: 3; Furin inhibitor: -5; NCF1 inh: -94

How did Cc1nnc(N2C(=O)C(O)=C(C(=O)c3ccco3)C2c2ccc(C(C)(C)C)cc2)s1 (centres undefined) do in these assays?
HSV augment: inactive; PGE2 EP2 inh: 57*; EP2 modulator: 12; Wee1 degr inh: 5; Furin inhibitor: -15; NCF1 inh: -24

How did C[C@H](CCC(=O)O)[C@H]1CC[C@H]2[C@@H]3[C@@H](O)C[C@@H]4C[C@H](O)CC[C@]4(C)[C@H]3CC[C@]12C do in these assays?
HSV augment: inactive; PGE2 EP2 inh: 11; EP2 modulator: 44; Wee1 degr inh: 9.8*; Furin inhibitor: -23; NCF1 inh: -3

What do the screens show for `COc1cc(C(=O)N2CCCC(c3ccnc4ncnn34)C2)cc(OC)c1OC` (centres undefined)?
EP2 modulator: -24

Results for COc1ccc(CNC(=O)c2c(O)c3cccc4c3n(c2=O)CCC4)cc1OC ?
HSV augment: inactive; PGE2 EP2 inh: 12; EP2 modulator: 35; Wee1 degr inh: -1; Furin inhibitor: -22; NCF1 inh: 54*

What do the screens show for `CCOc1cc(OCC)cc(C(=O)Nc2ccc(NC(=O)c3cccs3)cc2)c1`?
PGE2 EP2 inh: 4; EP2 modulator: -17

What do the screens show for `NC(=O)c1cccc(-c2cc(Nc3ccc(OC(F)(F)F)cc3)ncn2)c1`?
HSV augment: inactive; PGE2 EP2 inh: 59*; EP2 modulator: -23; Furin inhibitor: -12; NCF1 inh: -11

How did O=C(c1ccco1)N1CCN(Cc2nc(Cc3ccccc3)no2)CC1 do in these assays?
HSV augment: inactive; PGE2 EP2 inh: 3; EP2 modulator: -13; Wee1 degr inh: 5; Furin inhibitor: -34; NCF1 inh: 131*

Results for CC(C)c1nc2ccccc2c2nn(CC(=O)NCc3cccc(F)c3)c(=O)n12 ?
PGE2 EP2 inh: 3; EP2 modulator: 7

Results for O=C1/C(=C\c2ccccc2)[C@@H](NC2CCCCC2)c2ccccc21 ?
PGE2 EP2 inh: 58*; EP2 modulator: -2

Results for OC[C@@H]1O[C@H](N2CCN([C@@H]3O[C@H](CO)[C@@H](O)[C@H](O)[C@H]3O)CC2)[C@@H](O)[C@H](O)[C@H]1O ?
PGE2 EP2 inh: 49*; EP2 modulator: 15

How did Cc1onc(-c2ccccc2)c1C(=O)Nc1cc(C(F)(F)F)ccc1N1CCOCC1 do in these assays?
HSV augment: inactive; PGE2 EP2 inh: 17; EP2 modulator: 39; Wee1 degr inh: 2; Furin inhibitor: -8; NCF1 inh: -8

Results for CC(N)C(=O)N1CCOCCN(C(=O)C(C)N)CCOCC1 (centres undefined) ?
PGE2 EP2 inh: 6; EP2 modulator: -20

What do the screens show for `CCOc1cc(C2CC(=O)Nc3cc(C)c(C)cc32)ccc1O` (centres undefined)?
HSV augment: inactive; PGE2 EP2 inh: 6; EP2 modulator: 64*; Wee1 degr inh: 1; Furin inhibitor: -13; NCF1 inh: -5

Results for COCC(C)NC(=O)[C@H]1C[C@@H](c2ccc(OC)c(OC)c2)NS(=O)(=O)N1C (some centres undefined) ?
EP2 modulator: -4

How did C=C/C=C(\C=C(/COC)OC)C1(C(=O)Nc2ccc(Cl)c(Cl)c2)CCOCC1 do in these assays?
PGE2 EP2 inh: 7; EP2 modulator: -42

How did COc1cc(-c2nnc(-c3cc(OC)c(OC)c(OC)c3)o2)cc(OC)c1OC do in these assays?
HSV augment: inactive; PGE2 EP2 inh: 16; EP2 modulator: 7; Wee1 degr inh: 3; Furin inhibitor: -18; NCF1 inh: 1

Assay outcomes (PubChem BioAssay)
